Experimental data published in PubChem BioAssay.
Values joined by “and” are separate entries in the source; they are usually repeats but may differ in a detail not shown here. Identical values can stand only once. Active and inactive are the calls of the source.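 The calls were made as follows, unless noted: active = inhibition at or above 50% relative to wild type and mutant plate controls; inactive = inhibition below 50%.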

Experiments:
[1] = inhibitors of TNFa-induced NFkB p65 translocation, primary screen, imaging, HUVEC, MLSMR starter and 10KST1 sets (AID 438;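 active = inhibition above 20% together with a positive visual image hit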;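 also: compound added about 3h40 before a 20 min TNFalpha stimulation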;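 as to inhibition: signal is the nuclear over cytoplasmic p65 intensity ratio per well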); settings: HUVEC TNFa-induced p65 nuclear translocation; cell count: measured here: nuclei count (cytotoxicity indicator), at 2.08 µM; inhibition: at 2 µM, stronger effect = higher value, 0% TNFa-plus-vehicle, 100% no-TNFa wells
[2] = inhibitors of mutant huntingtin aggregation, primary screen, imaging, exon1htt(103Q)mCFP cells, high-content imaging (AID 483;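 active = visual image review flags a hit and inhibition of aggregation exceeds 20%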;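 also: compound exposure lasted 3 days before fixation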;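 as to nuclei count: percent of the per-plate median nuclei count of sample wells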); settings: exon1htt(103Q)mCFP cell line, aggregate imaging, at 2 µM; inhibition of aggregation: stronger effect = higher value; nuclei count: measured here: cell count, toxicity
[3] = inhibitors of E-selectin induction by TNFa, primary screen, imaging, HUVEC, immunofluorescence, MLSMR starter and 10KST1 sets (AID 487;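 active = visually confirmed hit in the image check and inhibition above 20%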;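 as to inhibition: signal is fraction of cell area covered by stained E-selectin grains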;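 as to nuclei count: 100% = median nuclei count of all wells on the same plate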); settings: HUVEC TNFalpha-induced E-selectin immunofluorescence imaging, at 2 µM; inhibition: stronger effect = higher value; nuclei count: measured here: cell number, toxicity
[4] = DUSP6 inhibitors restoring Erk phosphorylation by chemical complementation, primary imaging in DUSP6-transfected HeLa (AID 609;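 active = compounds giving at least 50% inhibition in the cell-based MKP-3 phosphatase rescue imaging test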;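 as to inhibition: phospho-Erk level distribution per well compared with pooled transfected vehicle control wells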); settings: HeLa MKP-3 transfected, phospho-Erk imaging KS statistic, at 10 µM, cells stimulated with TPA for 15 min
[5] = molecular target: Dual specificity protein phosphatase 6 (Homo sapiens) (UniProt Q16828); assay: as above; settings: HeLa MKP-3 transfected, phospho-Erk imaging KS statistic; at 10 µM; stronger effect = higher value; cells stimulated with TPA for 15 min
Sequence of Dual specificity protein phosphatase 6 (Homo sapiens) (Q16828 whole entry, looked up): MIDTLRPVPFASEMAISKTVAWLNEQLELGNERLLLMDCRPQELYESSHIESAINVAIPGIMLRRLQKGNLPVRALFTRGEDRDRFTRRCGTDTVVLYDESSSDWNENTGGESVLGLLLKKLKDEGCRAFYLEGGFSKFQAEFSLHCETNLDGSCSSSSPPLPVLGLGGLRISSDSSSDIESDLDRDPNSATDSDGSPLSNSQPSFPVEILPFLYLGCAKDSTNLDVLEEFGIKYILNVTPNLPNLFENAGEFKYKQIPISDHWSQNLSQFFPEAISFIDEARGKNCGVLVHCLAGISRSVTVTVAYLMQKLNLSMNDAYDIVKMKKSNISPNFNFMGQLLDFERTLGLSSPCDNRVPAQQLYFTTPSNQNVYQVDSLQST

[6] = molecular target: Voltage-gated potassium channel subunit beta-2 (Rattus norvegicus) (UniProt P62483); assay: KvBeta enzyme negative modulators, primary screen, biochemical, NADPH fluorescence (AID 622;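 active = fluorescence slope higher than the sample average by over 3 SD, cut at about -0.22 in these data, passing the limit was not always enough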;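 also: slope of raw intensity against log time taken from 70 to 1610 s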); settings: recombinant KvBeta, 4-cyanobenzaldehyde reduction, at 10 µM, stronger effect = higher value
Sequence of Voltage-gated potassium channel subunit beta-2 (Rattus norvegicus) (P62483 whole entry, looked up): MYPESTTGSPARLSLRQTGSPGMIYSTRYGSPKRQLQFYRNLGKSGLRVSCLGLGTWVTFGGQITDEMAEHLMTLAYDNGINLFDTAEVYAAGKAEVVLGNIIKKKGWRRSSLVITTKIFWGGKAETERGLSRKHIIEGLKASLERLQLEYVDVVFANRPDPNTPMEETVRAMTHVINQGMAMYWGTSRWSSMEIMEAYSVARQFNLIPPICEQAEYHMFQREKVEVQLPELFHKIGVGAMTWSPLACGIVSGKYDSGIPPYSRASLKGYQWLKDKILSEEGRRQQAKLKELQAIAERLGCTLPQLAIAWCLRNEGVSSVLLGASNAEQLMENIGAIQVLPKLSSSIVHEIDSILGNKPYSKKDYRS

[7] = molecular target: Voltage-gated potassium channel subunit beta-2 (Rattus norvegicus) (UniProt P62483); assay: KvBeta positive modulators, primary screen, biochemical, NADPH fluorescence (AID 623;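 active = NADPH fluorescence slope more negative than the mean of all samples by about 3 SD, 99.7% confidence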;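 also: fluorescence intensity change per second fitted from 20 to 320 s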); settings: Recombinant KvBeta, NADPH fluorescence decrease slope, 10 min; at 10 µM; stronger effect = lower value
[8] = molecular target: Alpha-2C adrenergic receptor (Homo sapiens) (UniProt P18825); assay: modulators of alpha2C/GIRK thallium flux, primary screen, cell-based, HEK293 alpha2C/GIRK1/2 (AID 624;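 active = fluorescence slope after compound addition differing from the mean of all screened samples at 99.7% confidence, in either direction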;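 also: slope of fluorescence ratio to pre-addition baseline per second over 15 to 24 s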); settings: thallium flux BTC fluorescence, at 10 µM, actives lie on both sides
Sequence of Alpha-2C adrenergic receptor (Homo sapiens) (P18825 whole entry, looked up): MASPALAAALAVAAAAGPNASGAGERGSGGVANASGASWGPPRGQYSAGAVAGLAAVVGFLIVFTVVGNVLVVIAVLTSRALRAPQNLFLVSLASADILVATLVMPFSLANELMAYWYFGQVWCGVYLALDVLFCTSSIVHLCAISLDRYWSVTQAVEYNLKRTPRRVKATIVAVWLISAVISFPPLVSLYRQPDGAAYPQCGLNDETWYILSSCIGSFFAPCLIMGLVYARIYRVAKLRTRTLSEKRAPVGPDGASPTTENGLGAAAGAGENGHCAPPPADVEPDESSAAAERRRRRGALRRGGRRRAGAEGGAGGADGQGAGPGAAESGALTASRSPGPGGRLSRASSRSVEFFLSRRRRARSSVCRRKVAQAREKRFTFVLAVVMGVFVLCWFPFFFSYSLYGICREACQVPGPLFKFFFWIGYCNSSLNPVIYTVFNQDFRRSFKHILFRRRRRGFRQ

[9] = inhibitors of larval lipid processing in zebrafish, primary screen, whole organism, PED6 fluorescence, gall bladder and intestine (AID 686;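 active = a full or partial loss of lipid-probe fluorescence in the fish gall bladder, intestine or both, judged by eye; inactive = no fluorescence loss, or compound toxic to the fish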;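 also: larvae 5 to 7 days old with five fish per well; signal comes from phospholipase A2 cleavage of quenched PED6 carried via bile; overnight exposure to compound and PED6 before scoring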); settings: Zebrafish larvae PED6 lipid processing, fluorescence scoring; screened at 20 µM (by protocol)
[10] = inhibitors of Chlamydomonas gravitaxis, primary screen, whole organism, Chlamydomonas reinhardtii, WT vs cilia-less mutant, absorbance, 96-well (AID 463189); settings: OD600 absorbance, 2 days, at 10 µM, stronger effect = higher value;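 also: 0% = wild type cc124 cells in DMSO and 100% = ciliumless bld1 mutant cells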
[11] = inhibitors of Sendai virus-induced IRF3 signaling, primary screen, TLR/RLR signaling modifier project, cell-based, Sendai virus stimulus, luciferase, 10K MLSCN set (AID 602276;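 active = inhibition at or above 50% at 10 µM; inactive = inhibition below 50%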;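 also: firefly luciferase from ISG56 promoter only with Renilla not read in this screen; 0% = Sendai virus plus DMSO and 100% = medium plus DMSO without virus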); settings: HEK293 RL24 IRF3 luciferase reporter, at 10 µM, stronger effect = higher value
[12] = inhibitors of poly I:C-induced TLR3 signaling, primary screen, cell-based, poly I:C stimulus, luciferase, 10K MLSCN set (AID 602277;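 active = inhibition of the reporter signal at or above 50%; inactive = inhibition below 50%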); settings: HEK293-TLR3 RL24 IRF3 luciferase reporter, at 10 µM, stronger effect = higher value
[13] = measured here: cell density z-score
[14] = measured here: nuclear c-Myc green intensity z-score
[15] = measured here: nuclear pErk red intensity z-score, stronger effect = higher value

Row | Structure (SMILES) | cell count [1] | inhibition [1] | inhibition of aggregation [2] | nuclei count [2] [%] | inhibition [3] | nuclei count [3] [%] | z-score [4, 13] | z-score [4, 14] | z-score [4, 15] | inhibition [5] | fluorescence slope [6] | NADPH fluorescence slope [7] | slope [8] | outcome [9] | inhibition [10] | inhibition [11] | inhibition [12]
1 | O=C(NCCO)c1cccc2c1C(=O)c1ccccc1-2 | 511 | -13.6% (inactive) | 9.3% (inactive) | 91.4 | -95.8% (inactive) | 137 | -0.677 | 1.11 | 1.88 | 7.73% (inactive) | -0.517 (inactive) | -5.1e-05 (inactive) | 0.00471 (inactive) | inactive | 31.9% (inactive) | 4.9% (inactive) | -1.91% (inactive)
2 | CN1CCCN=C1COC(=O)C(O)(c1ccccc1)C1CCCCC1 (stereo not given) | 703 | -0.1% (inactive) | 15.9% (inactive) | 107 | -113% (inactive) | 127 | -0.149 | -0.804 | 0.222 | 3.45% (inactive) | -0.497 (inactive) | -1.3e-05 (inactive) | 0.00478 (inactive) | inactive | -8.88% (inactive) | 19.2% (inactive) | 50.5% (active)
3 | CCC(NC(C)C)C(O)c1ccc(O)c2[nH]c(=O)ccc12 (stereo not given) | 682 | -3% (inactive) | -11.3% (inactive) | 109 | -80% (inactive) | 142 | 0.193 | 0.138 | 0.273 | 13.3% (inactive) | -0.49 (inactive) | -3.3e-05 (inactive) | 0.00523 (inactive) | inactive | 23.9% (inactive) | 17.4% (inactive) | 45.8% (inactive)
4 | COCCOC(=O)C1=C(C)NC(C)=C(C(=O)OC(C)C)C1c1cccc([N+](=O)[O-])c1 (stereo not given) | 617 | -5.1% (inactive) | -29.1% (inactive) | 98.9 | -38.8% (inactive) | 122 | -0.996 | 0.882 | -0.963 | 32.3% (inactive) | -0.534 (inactive) | 2.5e-05 (inactive) | 0.00348 (inactive) | inactive | 10.2% (inactive) and -3.02% (inactive) | 19.6% (inactive) | 25.9% (inactive)
5 | CCCOc1cccc(C2/C(=C(/O)c3ccccc3)C(=O)C(=O)N2CCN(C)C)c1 (stereo not given) | 511 | -3.9% (inactive) | -5.1% (inactive) | 109 | -90.6% (inactive) | 134 | -0.467 | 0.337 | 1.7 | -0.159% (inactive) | -0.431 (inactive) | -5.6e-05 (inactive) | 0.00489 (inactive) | inactive | 30.4% (inactive) | 15.1% (inactive) | 19.2% (inactive)
6 | COc1ccc(C2=Nn3c(nnc3-c3ccccc3)SC2)cc1OC | 523 | -5.5% (inactive) | -6.6% (inactive) | 92.4 | -126% (inactive) | 132 | -0.336 | 0.955 | 0.104 | -11.5% (inactive) | -0.413 (inactive) | -0.000132 (inactive) | 0.00597 (inactive) | inactive | 2.7% (inactive) | 25% (inactive) | 40.2% (inactive)
7 | CCOC(=O)CSC1=C(C#N)C(=O)NC2(CCCCC2)S1 | 580 | -10.9% (inactive) | -5.9% (inactive) | 108 | -43.8% (inactive) | 131 | -1.03 | 0.989 | 0.0798 | -7.86% (inactive) | -0.497 (inactive) | -4.9e-05 (inactive) | 0.00597 (inactive) | inactive | -1.64% (inactive) | 8.53% (inactive) | 100% (active)
8 | Cn1c(=O)c2[nH]cnc2n(C)c1=O | 656 | -1.4% (inactive) | 12.3% (inactive) | 83.7 | -74.2% (inactive) | 142 | -0.0459 | 0.0873 | -0.896 | 19% (inactive) | -0.453 (inactive) | -2.6e-05 (inactive) | 0.00501 (inactive) | inactive | -1.38% (inactive) and -11.3% (inactive) | 6.67% (inactive) | 32.1% (inactive)
9 | COC(=O)Nc1nc2ccc(Sc3ccccc3)cc2[nH]1 | 678 | 4.6% (inactive) | 9.4% (inactive) | 103 | -3.1% (inactive) | 76.4 | -0.13 | 0.104 | -0.162 | -5.24% (inactive) | -0.475 (inactive) | -5.5e-05 (inactive) | 0.00514 (inactive) | inactive | -5.89% (inactive) | 43% (inactive) | -12.9% (inactive)
10 | CCN(CCCCOC(=O)c1ccc(OC)c(OC)c1)C(C)Cc1ccc(OC)cc1 (stereo not given) | 635 | -4.8% (inactive) | -7.1% (inactive) | 96.1 | -106% (inactive) | 138 | 0.515 | -0.208 | -0.515 | 9.37% (inactive) | -0.488 (inactive) | -7.4e-05 (inactive) | 0.00442 (inactive) | inactive | 55.2% (active) | -44.7% (inactive) | 57.4% (active)
